Rows were chosen to be rich in hits. Some 6.2% of all compounds tested hit in one or more screens of this group.
HT1080 IDH1KD tx – toxicity to HT-1080 IDH1 knockdown cells (counter line); HT-1080 IDH1 knockdown viability, ATP luminescence, 48 h; Potency, µM (titrated, usually from 46.1 µM), without a hit: top-dose activity, negative = toxicity, most hits filed as cytotoxic; hit rate 2% among 360,000;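 also: 0% = DMSO wells and -100% = cell-free medium wells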
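Cytotoxicity counter-line: IDH1KD HT-1080, 48 h, CellTiter-Glo. Curves classed by r2, magnitude and activity.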
KB-V1 cytotox – KB-V1 MDR subline cytotoxicity. KB-V1 MDR cells viability, CellTiter-Glo, 72 h. Potency, µM (top dose mostly 46.1 µM), hits mostly cytotoxic. hit rate 3.4% among 400,000; also: % is scaled to controls: 0 for no effect and ±100 for the full control effect; nearly all actives have a fitted effect of over 60% in size
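Cytotoxicity via CellTiter-Glo luminescence after 72 h compound exposure at 37 degrees C. Cells: drug-selected KB-V1 line, DMEM phenol-red free plus 10% FBS. Compounds tested at multiple concentrations; normalized data fitted to concentration-effect curves.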
ATXN2 expr inh – reduces ATXN2 reporter expression in HEK-293 cells | HEK-293 ATXN2-luciferase reporter, luminescence, 24 h | Potency, µM (titrated, usually from 57 µM), for the others: at the highest dose activity change, negative = inhibition, hits mostly inhibitors | hit rate 0.72% among 360,000 | AID 1745845; also: % is scaled to controls: 0 for no effect and ±100 for the full control effect; nearly all actives have a fitted effect of over 55% in size
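qHTS (up to 57 uM final) was run with 24 h compound exposure of reporter cells at 37 °C. Each well was multiplexed: SteadyGlo luminescence measured ATXN2-luciferase expression after a fluorogenic Gly-Phe-AFC viability readout (25 uM final).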
S2 tox – cell viability loss in ATXN counter-screen. S2 cells (HEK-293 line with an ATXN2-luciferase reporter) viability, CellTiter-Fluor protease fluorescence, 24 h. Potency, µM (top dose mostly 56.7 µM), hits mostly cytotoxic. hit rate 0.49% among 400,000; also: nearly all actives have a fitted effect of over 40% in size
KB-3-1 cytotox – KB-3-1 parental cell cytotoxicity; Potency, µM (top dose mostly 46.1 µM), usual class: cytotoxic; KB-3-1 viability, CellTiter-Glo ATP luminescence, 72 h; AID 1347075; hit rate 1.4% among 400,000; also: % is scaled to controls: 0 for no effect and ±100 for the full control effect; nearly all actives have a fitted effect of over 60% in size
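Viability of parental KB-3-1 cells, measured by CellTiter-Glo luminescence, followed a 72 h incubation at 37 °C with pinned compounds in phenol-red-free DMEM containing 10% FBS.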
HT1080NT lethal – kills 2HG-producing HT-1080-NT fibrosarcoma cells; hit rate 1.6% among 360,000; Potency, µM (series often up to 46.1 µM), for inactives: at the highest dose activity, negative = less viability, actives largely listed as cytotoxic; AID 686970; HT-1080-NT fibrosarcoma viability, CellTiter-Glo ATP luminescence, 48 h;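 also: NT is the 2HG producing partner of a matched IDH1 knockdown line; 0% = DMSO-treated cells and -100% = media-only wells without cells; nearly all actives have a fitted effect of over 55% in size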
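Toxicity toward the 2HG-producing NT line was scored as %Activity, normalised to DMSO and no-cell wells, from CellTiter-Glo luminescence after 48 hours' treatment.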
Active calls of the source: *; i = inactive; ? = inconclusive; · = no result given; [ ] = dose if it differs, or a comment. Calls follow the shape of the dose curve; as a rule, active = well fitted curve in the direction sought with a large enough effect; inconclusive = small, poorly fitted or top-dose-only effect, or another doubt; inactive = no such curve, though single readings can be large; an effect the other way counts as inactive or inconclusive. Potency is read from the fitted curve at half-maximal effect.

SMILES | HT1080 IDH1KD tx | KB-V1 cytotox | ATXN2 expr inh | S2 tox | KB-3-1 cytotox | HT1080NT lethal
CC1CN(CCC(=O)NC(c2cccnc2)C(F)(F)F)Cc2cc(Cl)ccc2O1 (stereo not given) | · | · | · | i | · | ·
CCC(c1nnnn1CS(=O)(=O)c1ccc(C)cc1)N1CCN(c2nc3ccccc3s2)CC1 (stereo not given) | -2.4% | 4.11µM* | -7.2% | i | i | -4.3%
Cc1cccc(C=Nc2ccccc2C(N)=O)c1 | 7.08µM* | 6.51µM* | 10.6% | i | 23.1µM* | 10µM*
Cc1ccc(CNC(=O)CCCCCn2c(=O)c3sccc3n(CC(=O)N(C)c3ccccc3)c2=O)cc1 | · | i | -9.0% | ? | i | ·
CCn1c(=O)c2cc(C(=O)N(CC(C)C)CC(C)C)sc2c2ccccc21 | · | ? | -7.3% | i | i | ·
CC1CCN(C(=O)Cn2c(SCC(=O)Nc3ccc(F)cc3)nc3ccccc32)CC1 | · | ? | -5.0% | ? | i | ·
CC(C)CNc1nc(N)c([N+](=O)[O-])c(N2CCCCCC2)n1 | ? | 9.2µM* | -11.9% | i | 18.4µM* | ?
CCc1nc2cc(C(=O)N(C)CC3COCCO3)cc(NC(=O)c3ccccc3OC)c2n1C (stereo not given) | · | · | · | i | · | ·
CCN(Cc1ccncc1)Cc1ccc2c(c1)CN(C(=O)c1ccc(OC)cc1)CCO2 | · | · | · | i | · | ·
O=C(NCCN1C(=O)S/C(=C\c2ccc(OC(F)F)cc2)C1=O)C1=COCCO1 | ? | ? | 8.1% | i | ? | ?
CC(=O)c1ccc(N2CCN(C(=O)CS(=O)(=O)c3cccc4nsnc34)CC2)cc1 | · | i | 3.2% | i | i | ·
CN1CCN(c2ccc(-c3cc(NC=O)c4ncc(-c5ccccc5)n4c3)cc2)CC1 | ? | 23.1µM* | ? | ? | i | ?
COc1ccc(-c2noc(-c3ccccc3C(=O)N3CCOCC3)n2)cc1 | 3.5% | 9.2µM* | -4.4% | i | i | 2.1%
CCc1ccc(S(=O)(=O)c2nnn3c2nc(Nc2cc(OC)cc(OC)c2)c2cc(Cl)ccc23)cc1 | · | ? | 7.0% | i | i | ·
C=CCc1c(C)nc(SC)nc1Nc1ccc(C(C)=O)cc1 | -6.1%[9.24 µM] | 11.6µM* | 33.5% | i | i | -11.0%
COc1ccc(CNS(=O)(=O)CCNC(=O)c2cccc(OC)c2)cc1 | 2.8% | 16.4µM* | 5.6% | i | i | 5.0%
CC(C)CCOc1ccc(/C=N/N2C(=O)CSC2=S)cc1 | 18.9% | i | -23.5% | i | i | 17.0%
CCCn1nc(C(=O)N2CC(=O)Nc3ccccc32)c2ccccc2c1=O | ? | 20.6µM* | -13.0% | i | 8.2µM* | ?
COc1cccc(NC(=O)CSC2=C(C#N)C(c3ccco3)C3=C(CCCC3=O)N2)c1 (stereo not given) | 7.31µM* | ? | 1.7% | i | ? | 9.2µM*
Nc1c(C(=O)Nc2cccc(F)c2)c2ccccn2c1C(=O)c1ccccc1 | · | i | -6.5% | i | i | ·
CC1=CC(C)(C)Nc2ccc(OC(=O)CN3C(=O)CCC3=O)cc21 | 2.51µM* | ? | ? | i | i | ?
CN(C(=O)CN1CCN(c2cc(-c3ccc(-c4ccccc4)cc3)ncn2)CC1)c1ccccc1 | 13µM* | i | ? | ? | ? | 14.6µM*
Cc1nn(Cc2c(F)c(F)c(F)c(F)c2F)c(C)c1NC(=O)c1ccc(COc2ccccc2Cl)o1 | -13.0% | 2.59µM* | -30.1% | i | i | -1.5%
O=C(C[n+]1cc(Br)cc(Br)c1)c1ccc2c(c1)CCCC2 | · | i | · | · | i | ·
O=C(/C=C/c1ccccc1[N+](=O)[O-])c1ccc(F)cc1 | -25.3% | 23.1µM* | 19.7% | i | ? | ?
CC(C)Oc1ccc(CNC(=O)c2ccc(CN3CC(=O)N4CCCCC4C3=O)cc2)cc1 (stereo not given) | · | i | 1.3% | i | i | ·
CCCCN(CCCC)CC(O)c1cc(Cl)cc2c1-c1ccc(Cl)cc1C2=Cc1ccc(Cl)cc1 (stereo not given) | · | 20.6µM* | -12.1% | · | ? | ·
Cc1noc(NS(=O)(=O)c2ccc(NC(=O)c3ccc(Br)cc3)cc2)c1C | · | ? | 0.1% | i | i | ·
CCc1ccccc1NC(=O)c1cnc(N2CCCCC2)c2ccccc12 | · | i | · | · | i | ·
CC(=O)N1c2ccccc2CC1C(=O)N1CCN(c2cccc(C)c2C)CC1 (stereo not given) | · | i | -18.6% | ? | i | ·
